Assay outcomes deposited in PubChem BioAssay by several laboratories.
PrPC TRFRET: inhibitors of human cell surface prion protein PrPC; inhibition, % at 13.8 µM; TR-FRET read-out; 0.43% of 370,000 active; P04156; AID 720596; in the data active = inhibition above about 24%; also: 0% = median of the test wells and 100% = reference compound wells
PfHsp40 rescue: compounds rescuing yeast from Plasmodium falciparum HSP40 toxicity. S. cerevisiae expressing PfHsp40, growth rescue, ATP luminescence. growth rescue, % at 12.5 µM. 0.68% of 340,000 active; in the data active = growth rescue above about 28%, passing the limit was not always enough;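 also: yeast W303a lacking pdr1 and pdr3 grown in galactose medium; growth measured after three days at 30 °C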
Mtb FBA inh: inhibits M. tuberculosis FBA enzyme; purified M. tuberculosis FBA, fluorescence read-out; inhibition, % at 1 µM; 2.3% of 360,000 active; AID 588726; in the data active = inhibition above about 27%;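 also: 0% = vehicle and 100% = reference inhibitor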
Target sequence (P9WQA3 whole entry, looked up): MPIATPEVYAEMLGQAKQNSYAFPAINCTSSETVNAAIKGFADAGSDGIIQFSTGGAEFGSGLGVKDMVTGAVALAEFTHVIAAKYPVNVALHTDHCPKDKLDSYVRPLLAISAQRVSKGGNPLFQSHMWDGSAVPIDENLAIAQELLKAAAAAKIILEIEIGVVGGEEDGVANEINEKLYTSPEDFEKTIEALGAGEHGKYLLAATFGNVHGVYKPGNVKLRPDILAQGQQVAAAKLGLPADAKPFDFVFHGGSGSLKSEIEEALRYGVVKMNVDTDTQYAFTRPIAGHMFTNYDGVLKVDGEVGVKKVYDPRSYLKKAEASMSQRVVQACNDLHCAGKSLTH
GDH-TPI inh: GDH-TPI coupled enzyme inhibition counter-screen; GDH-TPI coupled enzyme counterscreen, NADH absorbance; inhibition, % at 4.8 µM; 1.2% of 360,000 active; in the data active = inhibition above about 30%;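 also: 0% = DMSO wells and 100% = wells lacking the enzyme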
BJeLR lethal: BJeLR cell viability loss. BJeLR (HRASV12) viability, CellTiter-Glo ATP luminescence, 48 h. inhibition, % (no concentration beside the values). 0.17% of 300,000 active; in the data active = inhibition above about 50%
PrP UTR inh: inhibition of PrP 5' UTR reporter expression; inhibition, % (concentration not given with the values); 0.35% of 340,000 active; cell-based PrP 5' UTR mRNA reporter, plate reader; in the data active = inhibition above about 52%; also: 0 = median of the neutral control wells
Numbers without * were called inactive; / = no result given; + = active, no number. Rows were chosen to be rich in hits. Some 4.5% of all compounds tested hit in one or more screens of this group.

SMILES	PrPC TRFRET	PfHsp40 rescue	Mtb FBA inh	GDH-TPI inh	BJeLR lethal	PrP UTR inh
COc1ccc(OC)c(N2CC(O)=C(c3nc4ccccc4s3)C2=N)c1	9.5	0.8	-2.0	35.8*	-4.1	-2.6
CC[C@@H](NS(=O)(=O)c1ccc(C)cc1)C(=O)Oc1ccc2c3c(c(=O)oc2c1)CCC3	5.0	1.4	+	4.4	3.6	-9.7
Cc1onc(-c2ccccc2Cl)c1C(=O)Nc1cccc(-c2cn3cccnc3n2)c1	/	0.6	128.5*	30.9*	/	-2.9
N#Cc1cnc(Nc2nc3ccccc3o2)nc1-c1ccccc1	-3.3	-1.1	-5.2	33.3*	8.1	-28.0
N#C/C(=C\c1ccc(O)c(O)c1)C(=O)c1ccc(O)c(O)c1	3.2	-1.3	-7.0	46.1*	/	-16.4
C[n+]1cccc(C(=O)N/N=C/c2ccc3c(c2)OCO3)c1	1.3	1.7	1.2	24.9	0.1	9.0
CSCCC(c1nc2ccccc2[nH]1)n1c(/C=C/c2ccc(F)c(F)c2)nc2ccccc21 (stereo not given)	6.4	/	/	/	/	/
O=C(NCCN1CCOCC1)c1cc(-c2ccccc2Cl)nc2ccccc12	-8.7	-0.7	-0.7	5.6	3.0	-17.4
O=C(NCc1ccccc1)C1(C(=O)C2CC2)CC(c2ccccn2)=NO1 (stereo not given)	8.0	/	/	/	/	/
C/C(=N\NC(=O)c1nnn(-c2nonc2N)c1-c1ccc(Cl)c(Cl)c1)c1ccncc1	-3.8	1.0	2.5	0.0	5.5	-6.7
Cc1cccc(-c2noc(C(C)NC(=O)c3ccco3)n2)c1 (stereo not given)	1.9	8.5	-1.9	5.2	9.6	-22.5
CC(C)(C)OC(=O)n1cc(-c2ccccc2)c2c(-c3ccccc3)c(O)ccc21	5.0	/	/	/	/	/
CCOc1ccc(Nc2cc(C)nc3ccc(C)cc23)cc1	-12.6	0.1	0.8	8.6	7.4	-5.3
Cc1ccccc1Cn1cc(CN2[C@@H](Cc3ccccc3)COc3cc(Br)ccc3S2(=O)=O)nn1	-4.3	/	/	/	/	/
Cc1ccc(S(=O)(=O)NC(CC(C)C)C(=O)Oc2ccc3c4c(c(=O)oc3c2)CCC4)cc1 (stereo not given)	-0.3	-0.4	+	9.4	-0.6	-30.6
CCOC(=O)c1sc(N)c(C(=O)OC)c1C	2.3	1.2	0.7	6.3	-3.6	-27.8
COCCCn1c(N)c(C(=O)Nc2ccccc2)c2nc3ccccc3nc21	1.7	/	3.9	-0.8	0.8	/
NC(=O)c1cnn(C2CCS(=O)(=O)C2)c1 (stereo not given)	-5.1	-0.5	1.5	-5.2	-4.5	-7.7
C(#Cc1ccccc1)C[N+]1(CC#Cc2ccccc2)CCCC1	8.7	-0.7	2.0	1.5	2.6	-20.7
O=C(Nc1ccc(-c2nc3ccccc3o2)cc1)c1ccc2c(c1)OCO2	-5.2	-0.1	1.2	36.1*	-1.2	-18.5
O=C(NCc1cccnc1)c1ccc(NC(=O)c2cccc([N+](=O)[O-])c2)cc1	-24.2	-1.6	-2.1	12.2	79.3*	-24.1
O=C(NCCC1=CCCCC1)c1c(O)nc2sccn2c1=O	-5.8	372.4*	-1.7	-1.1	-9.0	-10.8
COc1cc(C(=O)C(=O)c2ccc(O)c(OC)c2)ccc1O	-4.1	-0.5	-1.9	35.3*	5.5	-1.2
CC1(C)CC(NC(=O)c2ccccc2F)CC(C)(C)N1	-2.9	-1.9	-0.9	8.6	-7.7	-29.1
Cc1nn(Cc2ccccc2)c(C)c1/C=N/NC(=O)c1ccncc1	-3.5	-0.1	-4.6	-6.1	0.5	-7.8
SMILES	PrPC TRFRET	PfHsp40 rescue	Mtb FBA inh	GDH-TPI inh	BJeLR lethal	PrP UTR inh
CSc1ccc(/C=C(/NC(=O)c2ccco2)C(=O)NCc2ccco2)cc1	-13.3	-0.5	0.9	41.2*	-2.1	-6.4
CC(C)C(=O)Nc1ccccc1C(=O)N/N=C/c1ccc([N+](=O)[O-])cc1	-7.5	-2.1	-0.4	34.5*	3.2	-25.7
CCCc1cc(=O)oc2c(CN3CCCC3)c(O)c(Cl)cc12	-6.5	-1.1	+	22.2	-4.9	-12.9
O=C(Nc1ccc(-c2nc3ccccc3c(=O)o2)cc1)c1ccco1	21.9	1.3	-1.7	21.0	4.7	-19.4
CSc1nnc2c(=O)[nH]c(=O)n(C)c2n1	-14.7	-0.6	3.4	17.9	/	-31.9
COc1ccccc1[C@@H]1C(c2cccc(Cl)c2)=NN(c2ccccc2)[C@H]1C(=O)N1CCOC1=O	/	-0.5	9.8	10.9	4.4	-5.8
COc1ccc(-c2noc(-c3ccc4c(c3)OCO4)n2)cc1	3.3	1.0	-3.3	-2.4	-10.7	-108.2
Cc1c(C(=O)NCCSCc2c(F)cccc2Cl)cnn1-c1ccc(Cl)cc1	10.7	132.4*	2.0	6.2	-6.4	-7.8
Cc1ccc(/C=C2\SC(=S)N(CC3CCCO3)C2=O)o1 (stereo not given)	2.0	1.7	-6.8	10.2	86.2*	-37.2
Cc1c(OCC(=O)N2CCC(C(=O)NCCCC(=O)O)CC2)ccc2c1oc(=O)c1ccccc12	-4.4	1.7	132.8*	5.2	2.4	-2.1
N#Cc1c(NC(=O)CSc2nnc(-c3ccccc3)o2)sc2c1CCCC2	/	0.3	0.9	30.9*	-0.9	-3.2
CC(=O)c1ccc(NC(=O)NC2CCCCN(Cc3ccc(Cl)cc3)C2=O)cc1 (stereo not given)	0.9	/	/	/	/	/
CCN1C(=O)/C(=C\N(C)C)c2ccccc21	5.0	41.2*	-2.1	32.2*	-5.6	-13.8
O=C(N/N=C/C=C/c1ccccc1)c1ccc(Br)cc1	-2.8	1.5	0.1	27.4	-1.5	-15.6
C=CCn1c(-c2cccc(OC)c2OC)n[nH]c1=S	10.6	-0.2	-0.6	-5.0	2.9	-19.6
O=[N+]([O-])c1ccc(NN=C(c2ccccc2)c2ccccc2)nc1	-6.5	54.8*	0.4	0.9	/	-20.7
O=C(Nc1sc2c(c1-c1nc3ccccc3s1)CCNC2)C(F)(F)F	-6.3	/	/	/	/	/
CN(Cc1ccccc1)c1nc(N)c([N+](=O)[O-])c(NCc2ccccc2)n1	0.6	-1.1	-0.7	30.9*	3.3	-15.8
O=[N+]([O-])c1ccc(NCc2ccc(Cl)cc2)nc1	-6.5	10.6	-3.0	33.8*	6.5	-50.7
Cc1[nH]n2c(=O)c3c(nc2c1-c1ccc(Cl)cc1)CCC3	/	-0.6	6.4	11.2	2.5	-11.1
COCCCN1C(=O)[C@H](CC(=O)NCCCCc2ccccc2)[C@]2(C(=O)OC)CCCCC=C12	2.8	/	/	/	/	/
CCOC(=O)C(=CNc1cc(C(F)(F)F)ccc1N1CCOCC1)C(=O)OCC	1.7	4.7	-0.4	32.0*	-2.1	-10.1
Cc1c(C)c2cc(Cl)c(OC(C)C(=O)NCCN3CCOCC3)cc2oc1=O (stereo not given)	0.9	0.7	19.8	0.0	-2.7	-9.9
Cc1c(C)c2cc(Cl)c(OCC(=O)Nc3ccccn3)cc2oc1=O	-2.8	/	1.7	-8.0	/	/
